Compounds without any hit were thinned out: in the full panel of roughly 83,000, 20% have a hit.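 Cell lines were cultured in 96-well plates, exposed to a single compound concentration, and assessed for percent growth 48 hours later.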 Values without a mark were called inactive. Activity calls are given as the source filed them. How the source made its calls: active means growth percent below 10; inactive means the rest.
How the values were obtained:
Assay in all cases: NCI-60 one-dose screen, 48 h (100 = growth as untreated, 0 = no growth, -100 = all killed)
Settings in all cases: 10 µM unless noted
[1] = tested on: DU-145 prostate
[2] = tested on: K-562 leukemia
[3] = tested on: MALME-3M melanoma
[4] = tested on: MDA-MB-231 breast
[5] = tested on: RXF 393 renal
[6] = tested on: SF-268 CNS
[7] = tested on: SF-295 CNS
[8] = tested on: SF-539 CNS
[9] = tested on: UACC-257 melanoma

O=S(=O)(Nc1ccc2ccccc2c1)c1ccc(-c2cnc(C3CC3)o2)cc1
growth [1]: 18% | growth [2]: 10.4% | growth [3]: 50.3% | growth [4]: 52.4% | growth [5]: 2.78% (active) | growth [6]: 53.5% | growth [7]: 34.2% | growth [8]: 6.39% (active) | growth [9]: 44.5%

COC(=O)c1ccc2cc(OC)c(OC)cc2c1
growth [1]: 116% | growth [2]: 115% | growth [3]: 117% | growth [4]: 127% | growth [5]: 97% | growth [6]: 114% | growth [7]: 70.4% | growth [8]: 116% | growth [9]: 103%

O=C1CCCC1[n+]1ccccc1 (stereo not drawn)
growth [1]: 105% | growth [2]: 108% | growth [3]: 89.9% | growth [4]: 105% | growth [5]: 121% | growth [6]: 95.2% | growth [7]: 95.1% | growth [8]: 82.6% | growth [9]: 79.2%

Cc1nn(C)c2ncnc(N/N=C/c3cccc(O)c3O)c12
growth [1]: 18.1% | growth [2]: 12.7% | growth [3]: -11.5% (active) | growth [4]: 24.7% | growth [5]: 11% | growth [6]: 6.68% (active) | growth [7]: 18.3% | growth [8]: 5.37% (active) | growth [9]: 3.75% (active)

C(=C(\C1=NCCN1)n1ccc2ccccc21)/c1ccccc1
growth [1]: 103% | growth [2]: 96.7% | growth [3]: 93.4% | growth [4]: 96.8% | growth [5]: 89.9% | growth [6]: 91.8% | growth [7]: 99.3% | growth [8]: 99.5% | growth [9]: 93.3%

CCOC(=O)C(CCN(C)C)c1ccccc1 (stereo not drawn)
growth [1]: 105% | growth [2]: 107% | growth [3]: 96% | growth [4]: 99% | growth [5]: 90.4% | growth [6]: 90% | growth [7]: 101% | growth [8]: 96.2% | growth [9]: 94.2%

NCCCNc1nc2ccccc2c2c(=O)c3cc(Cl)ccc3sc12
growth [1]: -76.9% (active) | growth [2]: -70.1% (active) | growth [3]: -38.3% (active) | growth [4]: -82.9% (active) | growth [5]: 47.1% | growth [6]: 37.7% | growth [7]: 4.81% (active) | growth [8]: 55.7% | growth [9]: 74.9%

CN1CC(c2ccc(Br)cc2)C(C(=O)c2ccc(Br)cc2)C12C(=O)Nc1ccccc12 (stereo not drawn)
growth [1]: 83.5% | growth [2]: 44.8% | growth [3]: 81.7% | growth [4]: 81.7% | growth [5]: 69.7% | growth [6]: 69.5% | growth [7]: 78.5% | growth [8]: 90.5% | growth [9]: 85.5%

N[C@@H]1CCC[C@H]1NCCCCN1C(=O)c2cccc3cc([N+](=O)[O-])cc(c23)C1=O
growth [1]: 22.2% | growth [2]: 18.6% | growth [3]: 57.5% | growth [4]: 45.1% | growth [5]: 32.3% | growth [6]: 34.3% | growth [7]: 55.5% | growth [8]: 32.7% | growth [9]: 61.2%

Cc1cc2oc(/C=C/c3ccccc3)cc(=O)c2c(C)c1Cl
growth [1]: 103% | growth [2]: 118% | growth [3]: 94% | growth [4]: 107% | growth [5]: 98% | growth [6]: 102% | growth [7]: 96.2% | growth [8]: 98.9% | growth [9]: 97%

CCCCCCCCCCCCCCCCCCOc1ccccc1CC(=O)NCC[N+](C)(C)C
growth [1]: 44.3% | growth [2]: 25.9% | growth [3]: 78.8% | growth [4]: 46.7% | growth [5]: -39.7% (active) | growth [6]: 24.2% | growth [7]: 52.1% | growth [8]: 46.4% | growth [9]: 93.8%

Nc1ccc(Br)cc1C(F)(F)F
growth [1]: 116% | growth [2]: 97.1% | growth [3]: 114% | growth [4]: 103% | growth [5]: 116% | growth [6]: 108% | growth [7]: 119% | growth [8]: 97% | growth [9]: 104%

COc1cc(/C=C/C(=O)c2cccc(-n3cc(-c4ccc(Cl)cc4)[nH]c3=O)c2)ccc1O
growth [1]: 78.1% | growth [2]: 17.9% | growth [3]: 87.8% | growth [4]: 86% | growth [5]: 23.7% | growth [6]: 71.7% | growth [7]: 76.7% | growth [8]: 84.2% | growth [9]: 68%

CCN(CC)CCOc1ccc(/C(=C(\C)Cc2ccc(OC)cc2)c2ccc(OC(=O)NCc3ccccc3)cc2)cc1
growth [1]: 78.9% | growth [2]: -51% (active) | growth [3]: 26.1% | growth [4]: 76.3% | growth [5]: 59.7% | growth [6]: 73.7% | growth [7]: 59.4% | growth [8]: 65.6% | growth [9]: 38.2%

O=C(Nc1cccnc1Nc1ccccc1)c1cn(Cc2cccc(Oc3ccccc3)c2)nn1
growth [1]: 69.8% | growth [2]: 33% | growth [3]: 56.3% | growth [4]: 57.3% | growth [5]: 50.1% | growth [6]: 53.6% | growth [7]: 52.3% | growth [8]: 42% | growth [9]: 73%

CCOC(=O)C1=C(CC(O)c2ccc(OC)cc2OC)NC(=O)NC1c1ccccc1 (stereo not drawn)
growth [1]: 110% | growth [2]: 56.1% | growth [3]: 93.8% | growth [4]: 99.4% | growth [5]: 120% | growth [6]: 109% | growth [7]: 109% | growth [8]: 95.1% | growth [9]: 102%

Cc1nc2ccccc2c(/C=C/c2ccc(F)cc2)c1C(=O)/C=C/c1ccccc1
growth [1]: 10.2% | growth [2]: 6.31% (active) | growth [3]: 31.1% | growth [4]: 22.4% | growth [5]: -3.77% (active) | growth [6]: 37.9% | growth [7]: 32.5% | growth [8]: 1.11% (active) | growth [9]: 7.87% (active)

C=C[C@@]1(C)CC(=O)[C@@H](C(C)(C)c2cn(C)c3ccc(Br)cc23)C[C@@H]1O[Si](C)(C)C(C)(C)C
growth [1]: 95.4% | growth [2]: 104% | growth [3]: 92.2% | growth [4]: 96.6% | growth [5]: 108% | growth [6]: 96.5% | growth [7]: 103% | growth [8]: 97.3% | growth [9]: 103%

COc1ccc(Cl)cc1Nc1nc(C(F)(F)F)ccc1C(=O)N/N=C/c1ccc([N+](=O)[O-])cc1
growth [1]: 12.8% | growth [2]: 2.07% (active) | growth [3]: 11.5% | growth [4]: -14.9% (active) | growth [5]: 13% | growth [6]: 15.3% | growth [7]: -52% (active) | growth [8]: 10.8% | growth [9]: -3.41% (active)

Clc1cccc(C2Cc3cnccc3-c3[nH]c4ccncc4c32)c1 (stereo not drawn)
growth [1]: 69.6% | growth [2]: 23.6% | growth [3]: 52.2% | growth [4]: 44.8% | growth [5]: 69.1% | growth [6]: 57.7% | growth [7]: 28.6% | growth [8]: 65.5% | growth [9]: 29.9%

O=[N+]([O-])c1ccccc1Sc1ccccc1[N+](=O)[O-]
growth [1]: 104% | growth [2]: 97.5% | growth [3]: 92.4% | growth [4]: 105% | growth [5]: 98.1% | growth [6]: 88% | growth [7]: 101% | growth [8]: 94.8% | growth [9]: 107%

C[C@@H]1CN(c2cnc(C(=O)Nc3cc(F)cc4cccnc34)cn2)C[C@H](C)N1
growth [1]: 84.1% | growth [2]: 28.5% | growth [3]: 65.2% | growth [4]: 37.7% | growth [5]: 39.8% | growth [6]: 88.1% | growth [7]: 101% | growth [8]: 94.7% | growth [9]: 41.4%

O=c1oc2ccccc2cc1-c1nn(-c2ccccc2)cc1-c1nn[nH]n1
growth [1]: 113% | growth [2]: 103% | growth [3]: 90% | growth [4]: 94.7% | growth [5]: 99.4% | growth [6]: 103% | growth [7]: 99.7% | growth [8]: 97.4% | growth [9]: 100%

CS(=O)(=O)Nc1cc(-c2ccc3ncnc(Nc4ccc5c(cnn5Cc5ccccc5F)c4)c3c2)cnc1Cl
growth [1]: 51.9% | growth [2]: 57.3% | growth [3]: -7.51% (active) | growth [4]: 36.1% | growth [5]: 20.2% | growth [6]: 24.3% | growth [7]: 60.9% | growth [8]: 34.5% | growth [9]: 52.9%

O=c1ccc2ccc(OCCN3CCCCC3)cc2o1
growth [1]: 118% | growth [2]: -17.2% (active) | growth [3]: 107% | growth [4]: 95.7% | growth [5]: 114% | growth [6]: 110% | growth [7]: 98.8% | growth [8]: 106% | growth [9]: 89.3%

Cc1cc(Cl)nc(N2CCN(CCNc3ccnc4cc(Cl)ccc34)CC2)n1
growth [1]: 66.6% | growth [2]: 10.5% | growth [3]: 41.8% | growth [4]: 49.5% | growth [5]: 61.5% | growth [6]: 72.2% | growth [7]: 36.4% | growth [8]: 31.7% | growth [9]: 13.5%

COc1ccc2c(c1)oc1c(C)c3c(c(C)c12)C(=O)N(CCOS(C)(=O)=O)C3=O
growth [1]: 106% | growth [2]: 96% | growth [3]: 90.1% | growth [4]: 90.7% | growth [5]: 116% | growth [6]: 92.3% | growth [7]: 103% | growth [8]: 92.2% | growth [9]: 125%

Source: PubChem BioAssay (NCI)
